PubChem BioAssay AID602163 (The Scripps Research Institute Molecular Screening Center, 2012)
Among all 360,000 compounds or so, about 1,100 (0.31%) were called active. Cut-off read from the data, not from the text of the source: active = activation above about 7.5%; inactive = the rest. What follows is part of a selection rich in actives, with near analogues and random picks from the rest.

tested on: Methionine sulfoxide reductase A (Bos taurus); experiment: activation of methionine sulfoxide reductase A – biochemical, absorbance, bovine, HTS, primary screen (AID 602163); conditions: purified bovine MsrA, absorbance read-out; at 10.6 µM; active compounds read high;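 note: 0% = vehicle and 100% = reference activator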

How did the activation turn out when `CC(=O)NC(Cc1c[nH]c2ccccc12)C(=O)NCCc1ccccc1` (stereo unspecified) was run?
Its activation is -3.82% (inactive).

`CC(=O)NC(Cc1c[nH]c2ccccc12)C(=O)O` (stereo unspecified) was tested. Which activation did it give?
The activation was 9.9% (active).

Which activation does the source give for `O=C(N[C@@H](Cc1c[nH]c2ccccc12)C(=O)O)OCC1c2ccccc2-c2ccccc21` here?
Its activation is 0.63% (inactive).

Which activation does the source give for `NS(=O)(=O)c1cccc(NC(=O)CC23CC4CC(CC(Br)(C4)C2)C3)c1` here?
Its activation is -2.66% (inactive).

`C#CCO[C@@H]1C[C@H](n2cnc3c(=O)[nH]c(NC(=O)C(C)C)nc32)O[C@@H]1CO` was tested. Which activation did it give?
The activation was -0.46% (inactive).

Which activation does the source give for `COc1cc(NC(=O)c2ccccc2)c(OC)cc1NC(=O)Cc1ccccc1` here?
The activation was 0.53% (inactive).

`C/C(=N\NC(=O)c1ccc(C)cc1)C1C(=O)c2ccccc2C1=O` was tested. Which activation did it give?
The activation was -5.75% (inactive).

For `O=C(NC1=CC(=O)c2ccccc2C1=O)c1ccccc1`, which activation is on record?
Its activation is 18.2% (active).

How did the activation turn out when `O=C(CSCc1c(Cl)cccc1Cl)NN1C(=O)c2ccccc2C1=O` was run?
The activation was -2.13% (inactive).

For `O=C(COC(=O)Cc1ccc(Br)cc1)Nc1ccc(N2CCOCC2)cc1`, which activation is on record?
The activation was -1.14% (inactive).

How did the activation turn out when `Cn1c(SCC(=O)N2CCCC2)nnc1-c1cccs1` was run?
The activation was -0.73% (inactive).

How did the activation turn out when `O=C(CSc1ncccn1)N1CCCC1` was run?
Its activation is -3.29% (inactive).

With `O=C(CSc1n[nH]c(-c2cccs2)n1)N1CCCCC1` as the compound, how does the activation read?
The activation was 8.31% (active).

For `CCCCn1c(N)c(N(CC(C)C)C(=O)CSc2ccc([N+](=O)[O-])cc2)c(=O)[nH]c1=O`, which activation is on record?
Its activation is -3.75% (inactive).

`COc1ccc([C@H]2CC(=O)C=C(/C=C/c3ccc(Cl)cc3)C2)cc1` was tested. Which activation did it give?
Its activation is -1.21% (inactive).

For `COc1ccc([C@H]2CC(=O)C=C(/C=C/c3ccccc3)C2)cc1`, which activation is on record?
The activation was 8.06% (active).

`COc1ccc([C@H]2CC(=O)C=C(c3ccc(C)cc3)C2)cc1` was tested. Which activation did it give?
Its activation is -3.05% (inactive).

With `O=C(Nc1cccn(Cc2c(Cl)cccc2Cl)c1=O)c1ccc(Cl)cc1` as the compound, how does the activation read?
Its activation is 2.68% (inactive).

`CC(Sc1nnc(CNC(=O)c2ccccc2F)n1C)C(=O)Nc1nccs1` (stereo unspecified) was tested. Which activation did it give?
The activation was 0.09% (inactive).

Which activation does the source give for `O=C(O)c1ccccc1NC(=O)c1ccccc1-c1ccccc1C(=O)O` here?
The activation was 7.87% (active).

Which activation does the source give for `O=C(O)c1ccccc1-c1ccccc1C(=O)Nc1ccccc1Br` here?
Its activation is -10.3% (inactive).

How did the activation turn out when `O=C(Nc1ccccc1F)c1ccccc1-c1ccccc1` was run?
The activation was -1.97% (inactive).

With `O=C(O)c1ccccc1-c1ccccc1C(=O)Nc1nccs1` as the compound, how does the activation read?
The activation was -2.03% (inactive).

For `O=C(O)c1ccccc1-c1ccccc1C(=O)Nc1cccc2ccccc12`, which activation is on record?
The activation was 11.4% (active).

Which activation does the source give for `O=C(O)c1ccccc1-c1ccccc1C(=O)NCCc1ccccc1` here?
Its activation is -13.5% (inactive).

Which activation does the source give for `N#Cc1ccc(OCCN2C(=O)NC3(CCSC3)C2=O)cc1` (stereo unspecified) here?
Its activation is -0.26% (inactive).
